In PubChem BioAssay AID504891 (National Center for Advancing Translational Sciences (NCATS), 2011):
About 35 (0.009%) of roughly 390,000 compounds were called active. Another 6% or so got no clear call; they are omitted. Calls follow the shape of the dose curve; as a rule, active = well fitted inhibition curve with a large enough effect in the polarisation, with a control signal flat (not every such curve was filed as active); inconclusive = small, poorly fitted or top-dose-only effect, or effect the other way, or a change in a side signal; inactive = no such curve, though single readings can be large or run the other way; the % refers to the polarisation. Many of the other results were omitted from the sample, so actives are more common in it than they were.

target: Peptidyl-prolyl cis-trans isomerase NIMA-interacting 1 (Homo sapiens) (UniProt Q13526); assay: qHTS Assay to Find Inhibitors of Pin1; details: Pin1 FP peptide displacement, HiFluor488, 10 min; series mostly up to 115 µM; activity, negative = inhibition: at the top concentration
Source text: NIH Molecular Libraries Probe Production Network [MLPCN]
NIH Chemical Genomics Center [NCGC]
The unique chemical properties of Pro allow for the adoption of two completely distinct amide bond conformations (cis and trans). Peptidyl-prolyl cis/trans isomerases (PPIases) are evolutionary conserved enzymes that catalyze cis/trans isomerization of peptidyl-prolyl peptide bonds. Distinct from all other PPIases such as cyclophilins and FK506-binding proteins (FKBPs), Pin1 binds a subset of phos.Ser/Thr-Pro-containing proteins using its protein-targeting WW domain and isomerizes only specific phos.Ser/Thr-Pro bonds, which cannot be effectively catalyzed by other known PPIases.
Pin1-catalyzed conformational regulation can control a spectrum of activities of many key regulators in diverse cellular processes such as cell growth, genotoxic and other stress responses, immune response, germ cell development, neuronal differentiation and survival. Pin1 has emerged as a novel molecular timer that modulates its multiple targets at various steps of a given cellular process to synergistically control the amplitude and duration of a cellular response or process. Importantly, Pin1 is tightly regulated by multiple levels and its deregulation has an important role in a growing number of pathological conditions, including cancer, Alzheimer's disease, aging, asthma and microbial infection, providing a potentially new therapeutic option.
The goal of this screen is to find small-molecule inhibitors of Pin1 using a fluorescence polarization competition assay. A HiFluor-488-labeled peptide binds to the active site of Pin1 and can be displaced by compounds. Compounds were screened as a concentration-titration series that ranged from 57 uM to 0.7 nM.
NCGC Assay Protocol Summary:
Pin1 (0.6 uM) was dispensed into black, solid 1536-well plates at 2 uL/well in 10 mM HEPES (pH 7.5), 10 mM NaCl, 0.01% Tween20, 1 mM DTT, and 1% glycerol. Then, 23 nL of compounds or DMSO were delivered to each well using a pin tool. Two uL of Pin1-1b-HiFluor488 peptide (10 mM HEPES (pH 7.5), 10 mM NaCl, 0.01% Tween20, 1 mM DTT, and 1% glycerol, 0.02 uM Pin1-1b-HiFluor488) was then dispensed, and plates were incubated at room temperature for 10 min. The plates were measured on a ViewLux plate reader for fluorescence polarization signal using a 480/20 nM nm excitation filter and 540/25 nM nm S and P emission filters with a 20 second exposure. The %Activity was determined from the corrected fluorescence polarization values. Unlabeled Pin1-1c peptide was used as a control (3.5 mM two-fold serial; 20 uM final concentration) along with a 1x (0.3 uM) and 0x (no-enzyme) Pin1 enzyme control to normalize %Activity of identified inhibitors; 0x enzyme values corresponded to 100%Activity (full inhibition), while 1x Pin1 enzyme values were used to normalize 0%Activity (no inhibition).
Concentration-response curves were fitted to the signals arising from the resulting fluorescence polarization. The concentration-effect curves were then classified based on curve quality (r2), response magnitude and degree of measured activity, and compounds were subsequently categorized based on their curve class.
Keywords: Peptidyl prolyl isomerase, Pin1, fluorescence polarization, MLSMR, MLPCN, NIH Roadmap, qHTS, NCGC

Chain of Peptidyl-prolyl cis-trans isomerase NIMA-interacting 1 (Homo sapiens) (Q13526 whole entry, looked up): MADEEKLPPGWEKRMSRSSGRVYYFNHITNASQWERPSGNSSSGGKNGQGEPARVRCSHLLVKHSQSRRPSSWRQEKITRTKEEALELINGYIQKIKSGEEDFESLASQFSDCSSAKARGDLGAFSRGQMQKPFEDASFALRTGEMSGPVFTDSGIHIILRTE

activity, negative = inhibition, inactive:
CC1CCCCN1S(=O)(=O)c1ccc(F)c(C(=O)Nc2ccccc2C(F)(F)F)c1 (stereo not drawn) -3.9%
O=C(c1ccco1)n1nc(-c2ccc(Cl)cc2)nc1NCc1ccccc1 -4.7%
O=C(NCC1CC1)C1(C(F)(F)F)C/C(=C\CCO)CCCO1 (stereo not drawn) 3.33%
COc1cccc(Cn2c(SCc3ccc(C(=O)N4CCC(C)CC4)cc3)nc3ccncc32)c1 5.45%
COc1ccc(C2/C=C\CN(C(=O)c3ccc(C)cc3)C(Cc3ccccc3)C(=O)N2Cc2ccc(F)cc2)cc1 (stereo not drawn) 8.96%
O=C(c1ccc2c(c1)N(Cc1ccccc1)C(=O)c1ccccc1S2(=O)=O)N1CCC(Cc2ccccc2)CC1 4.02%
COc1ccc(Cn2ccn(CC(=O)Nc3cc(C)ccc3C)c(=O)c2=O)cc1 0.673%
COc1ccc(CNC(=O)CSc2n[nH]c(-c3ccc(F)cc3)n2)cc1 -3.7%
CC(=O)OCC(NC(=O)C(Cc1ccccc1)NC(=O)OC(C)(C)C)C1OC(n2ccc(=O)[nH]c2=O)C(OC(C)=O)C1OC(C)=O (stereo not drawn) -9.82%
CCCCn1c(=O)c2oc3ccccc3c2n(CC(=O)Nc2ccccc2OC)c1=O -1.59%
COc1cc(F)c(S(=O)(=O)N2CCCN(S(=O)(=O)c3ccc(N)cc3)CC2)c(F)c1 0.343%
Cc1cccc(N2CCN(S(=O)(=O)c3ccc4[nH]c5c(c4c3)CCCCC5)CC2)c1C 16.4%
Cn1nnnc1Sc1ncnc2scc(-c3ccccc3[N+](=O)[O-])c12 0.265%
O=C(c1ccccc1F)N1CCC(c2nc3c(nnn3Cc3cccc(F)c3)c(=O)[nH]2)CC1 -1.2%
COc1ccc(-c2nc(=N)sn2-c2ccccc2)cc1 8.42%
COc1ccc(C2Nc3ccccc3C(=O)N2Cc2ccc(Cl)cc2)cc1COc1ccc(NC(C)=O)cc1 (stereo not drawn) 7.36%
CCc1cccc(C)c1NS(=O)(=O)c1ccc(-c2cc(C)no2)s1 12.7%
CC(CNC(=O)c1nnc(Cc2cccc(F)c2)o1)c1ccccc1 (stereo not drawn) -7%
Cc1c(-c2cccc(NC(=O)C(C)(C)C)c2)nc2ncccn12 4.16%
COc1cccc(OC2=NS(=O)(=O)c3ccccc32)c1 25% [at 163 µM]
CC(C)Oc1cccc(-c2cnc(N3CCC(C(N)=O)CC3)s2)c1 1.95%
Cc1ccc(C)c(N2CCN(C(=O)C3CCC(CNS(=O)(=O)c4cccs4)CC3)CC2)c1 (stereo not drawn) 38.7%
CC(=O)Nc1ccc(S(=O)(=O)N2N=NC3C2C2CC4C3(CN(C(=O)OC(C)(C)C)S4(=O)=O)O2)cc1 (stereo not drawn) 1.34%
COc1ccc(Br)cc1C1C2C=CCC(C)C2C(=O)N1Cc1ccccc1 (stereo not drawn) -1.96%
COc1ccc(-c2ccc(C3C4C=CCCC4(C)C(=O)N3Cc3ccccc3)c(F)c2)cc1OC (stereo not drawn) -0.544%
COc1cc(OC)c(NC(=O)c2nc(-c3ccncc3)no2)cc1Cl 17.2%
Cc1nn2c(=O)cc(COC(=O)c3ccccc3NC(=O)COc3ccccc3C)nc2s1 1.55%
O=C1CCCC2=C1[C@@]1(CCC(c3ccccc3)C1)N=C(Nc1nc3ccccc3o1)N2 (stereo partly drawn)
Cc1ccc(S(=O)(=O)NC(N)=NCCC[C@@H](NC(=O)CNC(=O)c2ccccc2)C(=O)Nc2cc(C(F)(F)F)ccc2Cl)cc1 4.14%
CCCN(CCC)CCNC(=O)Cn1cnc2sc(C)c(S(=O)(=O)N3CCC(C)CC3)c2c1=O -1.59%
NC(=O)C1CCN(c2cc(-c3ccc4c(c3)OCCCO4)ncn2)CC1 0.493%
CC1CCCN(S(=O)(=O)c2ccc3[nH]c(=O)cc(C(=O)NCCc4ccc(Cl)cc4)c3c2)C1 (stereo not drawn) -5.21%
CCOc1ccc(NC(=O)C(=O)NCCc2csc3nc(-c4ccccc4F)nn23)cc1 14.9%
COc1ccc(OC)c(NC(=O)CN2CCCN(Cc3cc(C)ccc3C)S2(=O)=O)c1 -5.1%
Cc1noc(C)c1-c1ccc2ncnc(NCc3ccc4[nH]ccc4c3)c2c1 4.44%
N#CN1CCC(NS(=O)(=O)c2cccc(F)c2)C1 (stereo not drawn) -0.967%
CCCCN(C)CCCNC(=O)CN1N=C(c2ccc(OC)cc2)CCC1=O 2.62%
CC(C)c1ccc(NC(=O)C2CCN(c3nc(-c4ccc(C(C)C)cc4)no3)CC2)cc1 1.54%
Cc1cccc(CNC(=O)c2cnc3sc(N4CCCCC4)nn3c2=O)c1 -0.196%
COc1ccccc1/C=C/c1nc(C#N)c(NC(C)c2ccccc2)o1 (stereo not drawn) 6.03%
Cc1cccc(S(=O)(=O)c2cn(Cc3ccccc3)c3cc(N4CCOCC4)c(F)cc3c2=O)c1 9.72%
O=S(=O)(c1ccc2c(c1)OCCO2)N1CCN(S(=O)(=O)c2cc(F)ccc2F)CC1 -1.33%
CCN(CC)S(=O)(=O)c1ccc2c(c1)N(CC(=O)NCc1ccccc1)C(=O)CS2 -0.42%
COc1ccc(CN(Cc2ccccc2)C(=O)c2ccc(O)cc2)cc1COc1ccc(NC(C)=O)cc1 7.88%
C=C1CCN(Cc2ccc(OC)cc2)S(=O)(=O)c2ccccc21 -0.748%
CCN(Cc1ccccc1)C(=O)c1cn(-c2cccc(OC)c2)c(=O)c2ccccc12 -15.2%
COC(=O)c1ccccc1NC(=O)c1ccc(C#N)cc1 5.67%
Cc1ccc(NC(=O)c2cc3cc(C)ccc3n2C)cc1 -5.9%
CC(=O)N1CCCc2ccc(NS(=O)(=O)c3ccc(F)cc3F)cc21 49.4%
CN1C(=O)c2ccccc2Sc2ccc(NC(=O)Cc3ccc(Cl)cc3)cc21 26.7%
CCCc1cc(=O)n2[nH]c(NCc3ccc(CC)cc3)nc2n1 -1.99%
O=C(CNC(=O)c1ccc(Cl)cc1Cl)OC(C(=O)Nc1cc(C(F)(F)F)ccc1Cl)c1ccccc1 (stereo not drawn) 36.8%
O=C(Cn1c(-c2cccs2)cc2ccccc21)NCCc1ccc(Cl)cc1 1.33%
